# From ChEMBL document CHEMBL4513216, “Probing the Open Global Health Chemical Diversity Library for Multistage-Active Starting Points for Next-Generation Antimalarials” (ACS Infect Dis, 2020)
# The campaign covered roughly 69,000 compounds. About 8,600 (12%) showed an effect of 50% or more. The sample as a whole holds a higher share of strong results than the screen did.
# System: Plasmodium berghei
# Assay: Screen against P. berghei liver stage (PbLuc), transformed with Luciferase, at 10uM
# Assay type: functional, HepG2
# Conditions: tested at 10 uM
row,Structure (SMILES),INHIBITION
1,CNc1ccnc(N(C)Cc2cc(-c3cccs3)n[nH]2)n1,88.4%
2,CC(=O)N1CCC(Cc2cnc(-c3c(C)nn(C)c3C)cn2)CC1,-26.2%
3,CS(=O)(=O)Cc1ccc(C(=O)NC2CCc3nccn3C2)o1 (centres undefined),-16.38%
4,Cc1cccc(-c2noc(CN3CCC(c4ccn[nH]4)CC3)n2)c1,-39.6%
5,CC(C)N(CCC#N)C(=O)c1cnc(-c2ccc3c(c2)OCO3)s1,-73.9%
6,O=C(Cc1ccc2c(c1)OCO2)N1CCCN(c2ccccc2)CC1,11.8%
7,COc1ccccc1C1(CNc2ncc(S(N)(=O)=O)s2)CC1,-10.9%
8,CCOC1CC2(CCN(Cc3nccn3C)CC2)C1,-11.6%
9,COc1ccc(-n2nnc(C(N)=O)n2)cc1,-8.07%
10,COc1ccc(CN2CCO[C@H]3[C@H](OCc4ccncc4)CC[C@@H]32)cc1,90.1%
11,O=C1CCCCN1CCCC(=O)N1CCC2(CC1)[C@H](O)C[C@@H]2O,26.8%
12,Cc1nonc1OCCNC(=O)COc1ccc(Cl)cc1Cl,7.38%
13,CC(NCc1cnc(C2CCC2)s1)c1ccc(-n2cccn2)cc1 (centres undefined),59.4%
14,Cc1nc(CSCCC(=O)NCc2ccc(-n3cncn3)nc2)cs1,16.8%
15,Fc1ccccc1OC1CCN(CCn2cc3ccccc3n2)CC1,89.3%
16,CCN1CC(CN(C)Cc2nc(-c3ccc(F)cc3F)oc2C)CC1=O (centres undefined),26.5%
17,CC(C)Cc1ccc(S(=O)(=O)NCCCN2CCNC(=O)C2)cc1,-20.3%
18,O=C(CNc1cc(-n2cnnn2)ccc1F)Nc1cc(F)ccc1F,46.6%
19,CN1CCN(C(=O)[C@H]2C[C@H]3[C@H](CCN3Cc3cccs3)O2)CC1,-7.24%
20,Cc1nn(C)cc1S(=O)(=O)N(C)[C@@H]1CCC[C@@H](n2ccnc2)[C@@H]1O,23%
21,Cc1noc(C)c1CNCC1(COc2cccnc2)C[C@@H](O)[C@@H](O)C1 (some centres undefined),27.5%
22,O=C(NCCn1cccc1)C1CCCOC1 (centres undefined),39.8%

row,Structure (SMILES),INHIBITION
1,O=S(=O)(c1cccnc1)N1C[C@@H]2COC[C@]2(COCC2CC2)C1,65.1%
2,Cc1ccc2c(n1)N(CCN(C)C)CCN(Cc1c(C)noc1C)C2,42.6%
3,Cn1cnc(S(=O)(=O)N2CCN(Cc3ccco3)CC2)c1Cl,32.7%
4,COCC1CC2(CCN(Cc3cnn(C)c3)CC2)CN1c1ncccn1 (centres undefined),18.5%
5,O[C@@H]1CCN(CC2CCOC2)[C@H]1Cc1cccnc1 (some centres undefined),23.1%
6,NC(=O)CCC1CCCN(Cc2cnc(N3CCCCC3)nc2)C1 (centres undefined),67.8%
7,Cn1cc(CN2C[C@H](N3CCOCC3)[C@@H]3OCCC[C@@H]32)cn1,54.1%
8,CC(=O)N1CCCN(Cc2ccon2)c2ccccc21,32.3%
9,CCCn1c(=O)n(CCC(=O)N(C)Cc2ccc(C)o2)c2ccccc21,83.2%
10,CCc1nc(CNc2cc(C)nc(-c3cccnc3)n2)cs1,54.9%
11,Cc1ccsc1C(=O)N1C[C@@H](C(=O)O)[C@H](C(C)C)C1,24.4%
12,O=C(NCC1CCOCC1)[C@@H]1C[C@@H]2[C@@H](CCN2Cc2nccs2)O1,21.1%
13,Cc1cc(CN(CCO)c2ccc(Br)cc2)on1,13.8%
14,COc1ccccc1C1(CNc2cn[nH]c(=O)c2Cl)CCOCC1,-9.69%
15,CCC(O)CN(c1ccccc1)S(=O)(=O)c1cnc(C)s1 (centres undefined),37.8%
16,CC(C)Cc1cc(C(=O)N2CCC(C(=O)N3CCOCC3)CC2)on1,31.2%
17,CN1CCC(N(C)C[C@H]2CC[C@@H](Cc3ccc4c(cnn4C)c3)O2)CC1,14.9%
18,OC1(CNc2cc(C(F)(F)F)nc3ccccc23)CCOCC1,-32.3%
19,CCCC(=O)NC1CCCN(c2nc3ccccc3cc2CO)C1 (centres undefined),7.19%
20,O=C(CCn1cc(Cl)cn1)N1CCC2(CC1)OCCCC2O (centres undefined),2.79%
21,CCOc1cc(C(=O)N(C)C)ccc1NC(=O)c1ccsc1,-23%
22,O=C(CN1CCCC1)N1CCCC(CNS(=O)(=O)Cc2ccccc2)C1 (centres undefined),51.3%

row,Structure (SMILES),INHIBITION
1,Cc1cnn(CCNCC(O)COc2ccc(C#N)cc2)c1 (centres undefined),26.3%
2,Cc1cccc2nc(CSCC(=O)Nc3nnc(C(C)C)s3)cc(=O)n12,24.5%
3,Cc1cccnc1C(Nc1nccc(C2CCCC2)n1)C1CC1 (centres undefined),0.164%
4,CC(C)c1noc(C(C)N2CCN(c3ccc(C#N)cn3)CC2)n1 (centres undefined),45.9%
5,COc1ncc(-c2ccc(NC(C)=O)cc2)c(OC)n1,14%
6,COC1CCN(C(=O)Cc2csc(-c3ccc(F)cc3)n2)CC1,-7.35%
7,O=C(c1ccsc1)N1CCN2C[C@H](OCc3cccnc3)C[C@H]2C1,21.6%
8,CN(C)CC(=O)N1CCC2(CC1)CN(Cc1ccccc1)C2,33.4%
9,Cc1nccn1CCCn1cncc1-c1ccc2c(c1)CCCN2C,41.5%
10,CCc1nc(CN2CCN(c3ncnc4cc(F)ccc34)CC2)no1,91.8%
11,CCn1cc(NC(=O)C2CCC(=O)N2Cc2ccc(C)o2)cn1 (centres undefined),16.1%
12,Cc1c(C2CC(=O)Nc3c2cnn3C(C)(C)C)cnn1C (centres undefined),-56.7%
13,CNC(=O)Cc1cc2nccc(-c3c(OC)cccc3OC)n2n1,45.6%
14,CC(Cn1cccn1)NCc1nc(-c2ccccc2Cl)no1 (centres undefined),25.1%
15,O=C(Cc1ccc2c(c1)CCC2)N1CCCC1Cn1cccn1 (centres undefined),2.79%
16,CCCNC(=O)c1nn(CC)cc1NC(=O)c1c(C)nn(C)c1C,-4.56%
17,Cn1cccc1C(=O)N1CCC2(CCN2c2ncccn2)C1 (centres undefined),72.2%
18,CCOCc1ccc(CNC(=O)N2CCC(C(N)=O)C2)cc1 (centres undefined),25.6%
19,O=C(c1ccncc1)N1CCN2C[C@H](Oc3cccc(F)c3)C[C@H]2C1,15.3%
20,Cc1nc(C(C)C)sc1C(=O)N1CCC(C(N)=O)CC1,-49.2%
21,CCc1nsc(N2CCN(C(=O)COc3ccccc3)CC2)n1,-39.2%
22,CS(=O)(=O)c1ccc(C(=O)N2CCCC(n3cncn3)C2)o1 (centres undefined),21.8%

row,Structure (SMILES),INHIBITION
1,CO[C@H]1CC[C@H]2[C@H]1OCCN2C(=O)CC1=CCCCC1,32.5%
2,CNc1cc(C(=O)N(C)Cc2cc(-c3cccs3)n[nH]2)ccn1,47.6%
3,CCCNC(=O)CCC(=O)N1CCC(c2noc3cc(F)ccc23)CC1,21.8%
4,CC(C)N(CC(=O)O)Cc1cccc(Br)c1,13.2%
5,CCN(CC)c1nc2ccsc2c(=O)n1CCC(=O)NC1CCCC1,58.4%
6,CN(Cc1cnn(-c2ccccc2)n1)CC1CCCN1c1cccnn1 (centres undefined),58.3%
7,O=C1CC2(CCN(CC3CCOC3)CC2)c2ccccc2N1CC1CC1 (centres undefined),9.97%
8,CC(CC(=O)N1CCCS1(=O)=O)c1ccccc1C(F)(F)F (centres undefined),50.1%
9,CC(c1cccc(-c2ncc(C#N)c(N)n2)c1)N(C)C (centres undefined),-0.996%
10,CCOCc1cnc2n1CCN(Cc1nc(C)cs1)C2C (centres undefined),41%
11,NC(=O)CN1CCC2(CC1)C[C@@H](O)[C@H](c1ccccc1)NC2=O,53.2%
12,CN(CCCc1cnn(C)c1)Cc1cc2n(n1)CCCN(C)C2,65.7%
13,Cc1cc(=O)[nH]c(-n2nc(-c3ccccc3)cc2N)n1,65.2%
14,Cc1cc(C)c(CNC(=O)NCC(O)c2ccc(Cl)cc2)c(=O)[nH]1 (centres undefined),29.2%
15,Cc1cccc(CCC(=O)Nc2ccnn2C2CCS(=O)(=O)C2)c1 (centres undefined),37.1%
16,Cc1cc(N2CCC(CC(N)=O)CC2)nc(-c2ccncc2)n1,16.1%
17,Cc1ccc(C)c(C(=O)N2CCC3(CCC(=O)N(CC(N)=O)C3)CC2)c1,15.2%
18,Cc1csc(CN(C)C(=O)Nc2cnn(CC3CCCO3)c2)n1 (centres undefined),0.825%
19,COc1ccc(OC)c(C(=O)N2CCCCC2Cn2cccn2)c1 (centres undefined),14.4%
20,CC(C)N1CCC(Nc2ccn(Cc3ccccn3)n2)C1=O (centres undefined),38.7%
21,O=C1[C@@H]2CCN(CC3CCOCC3)C[C@@H]2OCCN1c1ccccc1,-37.8%
22,O=C1CO[C@@H]2CN(CC3CCOC3)C[C@H]2N1Cc1cccc(F)c1 (some centres undefined),27.6%

row,Structure (SMILES),INHIBITION
1,CN(C)c1nc2cn(C3CCSCC3)c(=O)c-2c[nH]1,18.65%
2,O=C(COC1CCCC1)NS(=O)(=O)c1ccc2c(c1)OCCCO2,8.64%
3,Cc1ccc(C(=O)N2CCC3(CC2)CN(CCN(C)C)C(=O)O3)c(F)c1,42.1%
4,CCc1c(C(=O)O)nnn1-c1ccc(C)cc1C,39.2%
5,COc1ccnc(N2CCN(C(=O)c3ccc(Cl)o3)CC2)n1,-9.76%
6,CS(=O)(=O)c1snnc1C1CCCN(Cc2ccncc2)C1 (centres undefined),9.93%
7,O=C1Nc2ccccc2CN(CC=Cc2ccccc2)C12CCNC2 (centres undefined),35.8%
8,Cc1nc(C2CCCN(C(=O)Cn3ccccc3=O)C2)sc1C (centres undefined),25.6%
9,Cc1ccc(C(=O)N2CC[C@H]3[C@@H]2CCC(=O)N3c2cccnc2)o1,23.1%
10,Cc1ccc(CNC(=O)CN2CCCC(Cn3cncn3)C2)cc1 (centres undefined),31.8%
11,O=C(Cn1cnnn1)NCC1(O)CCCc2ccccc21 (centres undefined),64.7%
12,Cc1ncnc2c1CCN(c1ccccn1)CC2,-15.6%
13,Cn1ccc(C(=O)N2CCCC(c3cc(O)n(C)n3)C2)n1 (centres undefined),36.4%
14,CN(C)c1cc2c(nn1)CCN(C(=O)Cc1ccc3c(c1)CCC3)C2,5.8%
15,O=C(O)[C@]12CCCN(Cc3ccsc3)C[C@H]1CN(c1ccccn1)C2,1.48%
16,O=C1NCCCc2[nH]c(C3CCCN(C(=O)C4CC4)C3)nc21 (centres undefined),26.8%
17,CN(CCn1ccnc1-c1ccccn1)S(C)(=O)=O,-36%
18,O=C1NCC2(CCCN(Cc3ccncc3)C2)Oc2ccccc21 (centres undefined),36.4%
19,CN1CCCN(S(=O)(=O)c2cccc(C(=O)N3CCCCCC3)c2)CC1,36%
20,CC(C)CCN1C(=O)c2ccc(C(=O)NCCc3c[nH]cn3)cc2C1=O,65.4%
21,COCCNC(=O)C1CCCN(c2ccc3nncn3n2)C1 (centres undefined),-21.9%
